Data: the supplement of paper PMC6555819

How the values were obtained:
Assay in all cases: PBM binding z-score (relative to random genomic background probes); higher = stronger binding; sequences stand for … in GC…GCGATTGACAGCGTAGAATGAAGG
[1] = tested on: RARb homodimer (NR concentration 270 nM)
In short: (§1)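 Ligand-free nuclear receptor dimers were bound for 1 h to custom Agilent 4×180K protein-binding microarrays. Detection used antibodies against each partner (one per run). Binding z-scores rest on regression-normalized fluorescence, with random background probes as the reference.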

[2] = tested on: RARg:RXRa (NR concentration 270 nM, RXRa partner concentration 90 nM)
In short: as §1

[3] = tested on: RARg homodimer (NR concentration 270 nM)
In short: as §1

[4] = tested on: RXRa DBDmut IVT, anti-RXR (DBD mutation: RXRa K156A/R161A, NR concentration 90 nM)
In short: as §1

[5] = tested on: RXRa homodimer (NR concentration 180 nM)
In short: as §1

[6] = tested on: THRa:RXRa (NR concentration 90 nM, RXRa partner concentration 90 nM)
In short: as §1

[7] = tested on: THRa homodimer (NR concentration 90 nM)
In short: as §1

[8] = tested on: VDR homodimer (NR concentration 270 nM)
In short: as §1

| Sequence | PBM binding z-score [1] | PBM binding z-score [2] | PBM binding z-score [3] | PBM binding z-score [4] | PBM binding z-score [5] | PBM binding z-score [6] | PBM binding z-score [7] | PBM binding z-score [8] |
| --- | --- | --- | --- | --- | --- | --- | --- | --- |
| AGAAGGAGGTTATTAAGATCAGGGAATTGCGGTC | 1.32 | 0.881 | 0.837 | 0.39 | 1.36 | 1.18 | 0.884 | 1.23 |
| TGCCAAAGTTCAAAGGTAACGTAAGTATCCACAC | 3.8 | 6.37 | 6.18 | 4.65 | 7.16 | 3.44 | -0.0439 | 5.01 |
| ATCGAAAGGTCGTAGGTGAGTATACCCACCCGAA | 2.79 | 4.48 | 3.9 | 1.21 | 5.28 | 2.5 | 0.0179 | 1.21 |
| TAGCCTAGGTCATGCGGGCGAGTATAGTGTCGGC | 2.94 | 3.64 | 3.75 | 0.518 | 2.68 | 2.89 | 1.22 | 0.494 |
| TCTCGGAGGACTCGAAGGTCAGAGCTTTCCAGAG | 2.73 | 1.7 | 1.24 | 0.262 | 1.41 | 1.65 | -0.0603 | -0.0798 |
| GCTGCAAGGTCAGGTTGGTCAGCTAACGGGTACG | 3.9 | 4.56 | 5.49 | 2.04 | 3.72 | 3.26 | 1.48 | 1.23 |
| CCTTTCGGGTCACTGACAGGTTATAGCATTTGGA | 3.44 | 5.76 | 4.91 | 2.55 | 5.16 | 4.17 | 2.95 | 1.19 |
| CTCGAAAGGTCGGTTGAGGCGAGTATACGGATAA | 1.33 | 2.36 | 2.23 | 0.644 | 1.72 | 4.02 | -0.501 | -0.121 |
| CCTACTGGGCCTTCAGGTCATTGATATCAACGTT | 2.18 | 1.13 | 1.39 | -0.0421 | 0.791 | 3.15 | 3.23 | 1.64 |
| ACTCGGAGGACAAAGGTCCGAGCTACGCCAGTGA | 0.57 | 0.663 | 0.927 | 0.364 | 0.0174 | 0.646 | -0.259 | -0.261 |
| CGTCCAAGGTCAGTAGGTCAGTGAAAGCGACGTG | 4.74 | 5.95 | 6.1 | 2.72 | 4.05 | 3.35 | 1.74 | 1.94 |
| CCTACTGGGCGAAAAAGGTCATTGATGCCGATAA | 4 | 3.97 | 3.43 | 0.151 | 4.51 | 3.05 | -0.0329 | 1.75 |
| AGTCAAAGTTAATCTAGGTAACGTAAGATATGCT | -0.203 | 0.152 | 0.434 | -0.168 | 0.0123 | 2.91 | 0.311 | -0.189 |
| AATACAGGGTCATCGTAGGCCTGAGTACGCACAG | 3.36 | 5.59 | 4.89 | 3.34 | 6.77 | 4.2 | 1.25 | 3.73 |
| CCAGACAGGTGAGAAGGTAACTCCGCCTCGATTA | 0.57 | 0.45 | 0.417 | -0.0199 | 0.0477 | 0.0136 | 0.252 | -0.0348 |
| ATCGAAAGGTCGACGAGGTTAGTATACACCGTTT | 3.1 | 4.27 | 4.18 | 1.45 | 4.55 | 3.37 | 0.478 | 2.31 |
| CATACAGGCTCAGCTAGGCCAGAGTAGGGACGGC | -0.642 | -0.268 | 0.0433 | -0.877 | -0.366 | -0.349 | -0.416 | -0.751 |
| ATCTCGAGGTAACCAAGTTCAGTGAATGCCGAAC | 1.62 | 0.86 | 1.02 | 0.865 | 0.825 | 2.41 | 0.867 | 3.01 |
| CCTGCTAGGTCATGGTCATCTAATCTACAGTATG | 3.47 | 4 | 4.75 | 1.78 | 2.78 | 3.08 | 1.52 | 0.674 |
| AGAATGAGGTTATACGTAAATCAGGGAAGAAAGT | 0.771 | 1.56 | 1.08 | 1.72 | 2.06 | 2.17 | 0.605 | 0.824 |
| ATCTCTAGGTAACAAGTTCGGTGAAAGAGAGGAC | 1.21 | 0.788 | 0.885 | 0.327 | 0.444 | 1.48 | 0.922 | 1.22 |
| CCTACTGGGCCACGATAGGTCATTGATTCAGTGA | 2.93 | 2.17 | 2.17 | -0.409 | 1.92 | 2 | -0.0133 | 0.0413 |
| TCTTGTAGATCAAGCAGGTTGAGAAAGCCTGAGT | -0.543 | -0.355 | -0.321 | 0.479 | -0.0549 | 0.0431 | -0.698 | -0.0523 |
| GTACCAAGGTGAATGGGTCGTTGATGAGTAGGCG | 1.33 | 1.28 | 0.93 | -0.402 | 1.08 | 1.74 | 0.777 | 0.187 |
| CCTGCTAGGTCAATGGTCAGCTATAGCAGCTCGC | 3.2 | 3.54 | 4.59 | 1.75 | 2.21 | 2.26 | 0.61 | 0.24 |
| ATCTCTTGGTAAGACTCAGTTCAGTGAAGAACGC | 0.908 | 0.084 | 0.186 | 0.852 | -0.0369 | 0.736 | 1.13 | 1.76 |
| CGATCTAGGTCATTGACAGGACAGTGAATAGTAA | 2.8 | 4.48 | 4.41 | 2.67 | 2.41 | 3.11 | 1.21 | 1.49 |
| TCTAGTTGGTTAAAGGTCACACACTCGAAATGCG | 5.19 | 6.13 | 5.53 | 2.21 | 6.72 | 4.02 | 2.69 | 2.78 |
| ATATGTACGTTATCGGGTCATTCAGTTTGCGCAT | 2.25 | 2.06 | 1.64 | 1.78 | 2.34 | 3.26 | 2.69 | 4.2 |
